From PubChem
The list is not random: actives were taken first. Their share in the collection is about 4.2%.
hcDAF-12 act: H. contortus DAF-12 activation, primary screen; HEK293 hcDAF-12 lit1-tk-luc reporter, luminescence; 0% DMSO, 100% Δ7-dafachronic acid; activation, % at 6.8 µM; hit rate 1.4% among 370,000; AID 652067;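 active = activation above the mean of all tested compounds plus 3 SD, cut at about 5.5% in these data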
SMARCA2 activ: SMARCA2 function activation, primary screen; activation, % at 9.1 µM; hit rate 1% among 370,000; MG213 cells, MMTV-luciferase reporter, dexamethasone, overnight; in the data active = activation above about 7.8%
ssDAF12 agonist: activators of S. stercoralis DAF-12 nuclear receptor | HEK293 ssDAF-12/GRIP1 lit1-tk-luc reporter, luminescence; % of 3 µM dafachronic acid response | activation, % at 6.8 µM | hit rate 1% among 370,000 | AID 652126;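 active = activation above the mean over all tested compounds plus 3 SD, cut at about 0.9% in these data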
DAX1 StAR inh: DAX1 (NR0B1) inhibition, primary screen | HEK293T StAR-luciferase reporter, SF-1/DAX-1 repression relief | inhibition, % at 6.8 µM | hit rate 1.1% among 370,000 | AID 652010;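 active = inhibition above the mean over all tested compounds plus 3 SD, cut at about 3.6% in these data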;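 note: higher inhibition means more luminescence from relief of DAX-1 repression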
hgDAF-12 ag: agonists of H. glycines DAF-12 nuclear receptor; activation, % at 6.8 µM; hit rate 1.8% among 370,000; HEK293 GAL4-hgDAF12 UAS-luciferase reporter, agonist luminescence; normalized to butyrate control;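 active = activation above a cutoff set at the mean of all screened compounds plus 3 SD, cut at about 10% in these data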
LXRb hcDAF ctr: activates human LXR-beta, counter-screen for hcDAF-12 agonists; shares compounds with hcDAF-12 act; HEK293 Gal4-LXR tk-luc reporter, luminescence, 24 h; normalized: DMSO 0%, positive control 100%; activation, % at 6.8 µM; 3,400 tested, under 10 active; AID 743027;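 active = mean percent activation of the reporter above a cutoff set as the average over tested compounds plus their standard deviation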
Target sequence (P55055 whole entry, looked up, the tested form may be a part): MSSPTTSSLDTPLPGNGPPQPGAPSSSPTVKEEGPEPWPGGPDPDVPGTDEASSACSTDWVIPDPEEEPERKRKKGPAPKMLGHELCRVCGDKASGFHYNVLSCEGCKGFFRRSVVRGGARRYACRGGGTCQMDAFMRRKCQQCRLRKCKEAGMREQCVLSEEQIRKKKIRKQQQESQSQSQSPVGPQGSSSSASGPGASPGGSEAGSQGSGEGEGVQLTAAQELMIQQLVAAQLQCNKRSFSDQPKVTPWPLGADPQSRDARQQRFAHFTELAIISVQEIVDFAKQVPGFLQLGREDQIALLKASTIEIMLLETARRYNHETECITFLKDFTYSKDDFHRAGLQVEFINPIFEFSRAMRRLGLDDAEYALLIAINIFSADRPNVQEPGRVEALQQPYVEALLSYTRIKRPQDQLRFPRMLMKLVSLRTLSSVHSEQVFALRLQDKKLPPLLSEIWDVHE
hcDAF12 conf: confirmation of H. contortus DAF-12 agonists; shares compounds with hcDAF-12 act; HEK293 hcDAF-12 lit1-tk-luc reporter, luminescence; % of Δ7-dafachronic acid response; hit rate 61% among 3,400; activation, % at 6.8 µM;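 active = mean activation across triplicate tests above the threshold derived from the earlier primary screen, cut at about 5.5% in these data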
Numbers stand for hits; i = inactive; nt = no result given.

SMILES | hcDAF-12 act | SMARCA2 activ | ssDAF12 agonist | DAX1 StAR inh | hgDAF-12 ag | LXRb hcDAF ctr | hcDAF12 conf
CCn1c(=N)n(CC(=O)c2ccc(Cl)c(Cl)c2)c2ccccc21 | 9.5 | i | i | i | i | i | 5.8
COc1ccc(C(O)c2nc(-c3ccc(N(C)C)cc3)cs2)cc1 (stereo unspecified) | i | i | i | i | i | nt | nt
COC(=O)[C@H](C)NC(=O)[C@@H]1CCCN1C(=O)CNP(=O)(OCc1ccccc1)OCc1ccccc1 | i | nt | i | nt | i | nt | nt
N#C/C(=C\c1c(Cl)cccc1Cl)c1nc2ccccc2o1 | 6.6 | i | i | i | i | i | i
CC(C)(C)NC(=O)CSc1nc(-c2ccc(F)cc2)cs1 | 7.2 | i | i | i | 12 | i | i
Cc1cc(O)ccc1N/C=C(\C#N)c1nc2ccccc2o1 | 8.8 | i | i | i | i | i | i
CCn1cc(Cl)c(C(=O)N2N=C3/C(=C/c4cccs4)CCCC3C2c2cccs2)n1 (stereo unspecified) | 6.6 | i | i | i | i | i | i
O=C(/C=C/c1ccccc1O)c1ccc(Cl)cc1 | 6.8 | i | i | i | i | i | i
Cc1cccn2c1nc(=S)n2C(=O)c1ccco1 | 9.5 | i | i | i | 12 | i | 9.2
COC(=O)c1cc2c(c3c4ccccc4n(S(=O)(=O)c4ccc(OC)cc4)c13)C(=O)N(Cc1ccccc1OC)C2 | i | i | i | i | i | nt | nt
O=c1[nH]c(-[n+]2ccc3ccccc3c2)c(/C=N/N=C(\[O-])c2ccccc2)s1 | 9.0 | i | i | i | i | i | i
O=C1Cc2ccccc2C(=O)N1CCc1ccccc1 | 6.9 | i | i | i | i | i | i
Cc1ccc(NC(=O)c2cc([N+](=O)[O-])ccc2N2CCOCC2)cc1S(=O)(=O)N1CCOCC1 | i | i | i | i | i | nt | nt
CCOn1c(=O)c(-c2cccc3ccccc23)[n+]([O-])c2ccccc21 | i | i | i | i | i | nt | nt
CC(C)(C)c1cc(C(=O)N/N=C/c2ccco2)n[nH]1 | i | i | i | i | i | nt | nt
O=C(/C=C/c1ccc(F)cc1)c1ccc(N2CCOCC2)cc1 | i | i | i | i | i | nt | nt
O=C(NC(=S)Nc1ccccc1O)c1ccccc1Cl | 7.7 | i | 1.5 | i | 13 | i | 6.2
NC(=NC(=O)/C=C/c1ccccc1Br)N(CC#Cc1ccccc1)CC#Cc1ccccc1 | i | nt | i | nt | i | nt | nt
Cc1ccc(C(=O)Nc2nnc(C)s2)o1 | i | i | i | i | i | nt | nt
COc1ccc(C(=O)NNC(=O)c2cc3ccccc3cc2O)cc1 | i | i | i | i | i | nt | nt
COc1cc(C2c3cc4c(cc3C(O)C3COCC23)OCO4)cc(OC)c1OC (stereo unspecified) | i | i | i | i | i | nt | nt
Cn1c2ccc(F)cc2c2nnc(SCCN3CCCCC3)nc21 | 8.2 | i | 1.1 | i | i | i | 6.9
O=C(NCCc1c[nH]c2ccccc12)c1cnc2sccn2c1=O | 8.6 | i | 1.4 | i | i | i | 8.9
O=C(c1ccccc1)c1cc2ccccc2o1 | i | i | i | i | i | nt | nt
Cc1ccc(Cl)c2c(N=Nc3ccccc3)c(O)[nH]c12 | 7.7 | i | 0.9 | i | i | i | 10
SMILES | hcDAF-12 act | SMARCA2 activ | ssDAF12 agonist | DAX1 StAR inh | hgDAF-12 ag | LXRb hcDAF ctr | hcDAF12 conf
CCCCOc1ccc(C(=O)Nc2ccc(SC(F)F)cc2)cc1OC | i | i | i | i | i | nt | nt
Cc1cccc(-n2cc[nH]c2=S)c1 | i | i | i | i | i | nt | nt
COc1ccc(-c2nnc(-c3cccnc3)o2)cc1 | i | i | i | i | i | nt | nt
COC(=O)[C@]12C[C@H](CC(=O)N3CCSCC3)C(=O)N(Cc3ccccc3)C1=C[C@H](C(C)(C)C)O[C@@H]2C | i | i | i | i | i | nt | nt
CCNC(=S)Nc1ccc(OCc2nc3ccccc3s2)cc1 | 7.8 | i | 1.2 | i | i | i | 8.2
O=C(Nc1nc2ccccc2[nH]1)c1cccc(Br)c1 | 8.6 | i | i | i | 12.1 | i | 7.1
Cc1cccc(C)c1NC(=O)C1C(c2ccc3c(c2)OCO3)=Nc2ccccc2N1C(=O)c1cccc2ccccc12 (stereo unspecified) | i | i | i | i | i | nt | nt
CC(=O)Oc1ccc(Cl)cc1/C=C/c1ccc2ccccc2n1 | 8.4 | i | i | i | 10.5 | i | 6.2
CN1CC(=O)N2[C@@H](C[C@]3(c4c[nH]c5ccccc45)c4ccccc4N(S(=O)(=O)c4ccccc4)[C@H]23)C1=O | 6.6 | nt | i | nt | i | i | i
Cc1ccc(C(=O)NC(=S)Nc2cc(-c3nc4ccccc4s3)ccc2C)cc1 | 7.2 | i | 1.4 | i | 12 | i | 6.0
CCCCC(=O)N1CCN(c2nc3ccc(OCC)cc3s2)CC1 | i | i | i | i | i | nt | nt
CCn1cc(Br)c(C(=O)NN)n1 | 6.7 | i | i | i | i | i | i
COC(=O)[C@]12C[C@H](CC(=O)NCc3ccccc3)C(=O)N(Cc3ccc(Cl)cc3Cl)C1=C[C@H](C(C)C)O[C@@H]2C1CC1 | i | i | i | i | i | nt | nt
Nc1nn(-c2ccccc2)c(N)c1N=Nc1ccccc1F | 10.4 | i | 2.1 | i | 17.7 | i | 8.8
O=C(C(=O)N1CCC(CNS(=O)(=O)c2ccccc2OC(F)(F)F)CC1)c1cc2ccccc2o1 | i | i | i | i | i | nt | nt
CC1=C(C#N)C(c2ccccc2O)C(C#N)=C(C)N1 | 9.6 | i | i | i | i | i | 5.7
COC(=O)c1sc(NC(=O)COc2ccccc2C)nc1C | i | i | i | i | i | nt | nt
O=C(Nc1nc2ccccc2[nH]1)Nc1ccccc1F | 24.0 | i | 4.8 | i | 22.1 | i | 19.7
O=C(CS(=O)(=O)Cc1ccccc1)N1CCc2ccccc21 | i | i | i | i | i | nt | nt
O=C(Nc1ccc2ccccc2c1)c1ccccc1[N+](=O)[O-] | 7.9 | i | i | i | i | i | i
NCCCn1c(C(=O)c2ccc(Cl)cc2)c2ccc([N+](=O)[O-])cc2[n+]1[O-] | i | i | i | i | i | nt | nt
CCCc1cc(C(=O)Nc2cccc(Cl)c2)no1 | 9.4 | i | i | i | i | i | i
Brc1ccccc1-c1nnc(SCc2nc3ccccc3s2)o1 | 12.4 | i | 2.5 | i | 10.7 | i | 9.6
NS(=O)(=O)c1ccc(CCNc2nn3c(-c4cccc(OC(F)(F)F)c4)cnc3s2)cc1 | i | i | i | i | i | nt | nt
